Measured values published in PubChem BioAssay (NCI).
Compounds without any hit were thinned out: in the full panel of roughly 83,000, 20% have a hit.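 Results are percent growth after 48 hours of single-concentration exposure. 100 means growth as in untreated cells, lower positive values show inhibition; negative values down to -100 show cell death.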 Values without a mark were called inactive. The source made the active and inactive calls. Rule for the calls: active = growth percent below 10; inactive = the rest.

Tests used:
Test in all cases: NCI-60 one-dose screen, 48 h (100 = growth as untreated, 0 = no growth, -100 = all killed)
Conditions in all cases: 10 µM
NCI-H23 lung = test system: NCI-H23 lung
NCI-H226 lung = test system: NCI-H226 lung
HOP-62 NSCLC = test system: HOP-62 NSCLC
NCI-H460 lung = test system: NCI-H460 lung
HOP-92 NSCLC = test system: HOP-92 NSCLC
NCI-H522 lung = test system: NCI-H522 lung
A549/ATCC NSCLC = test system: A549/ATCC NSCLC
786-0 renal = test system: 786-0 renal
COLO 205 colon = test system: COLO 205 colon
DU-145 prostate = test system: DU-145 prostate
MDA-MB-231 breast = test system: MDA-MB-231 breast
RXF 393 renal = test system: RXF 393 renal
SF-268 CNS = test system: SF-268 CNS
SF-295 CNS = test system: SF-295 CNS
SF-539 CNS = test system: SF-539 CNS
UACC-257 melanoma = test system: UACC-257 melanoma
M14 melanoma = test system: M14 melanoma
K-562 leukemia = test system: K-562 leukemia
MALME-3M melanoma = test system: MALME-3M melanoma

SMILES	growth (NCI-H23 lung)	growth (NCI-H226 lung)	growth (HOP-62 NSCLC)	growth (NCI-H460 lung)	growth (HOP-92 NSCLC)	growth (NCI-H522 lung)	growth (A549/ATCC NSCLC)	growth (786-0 renal)	growth (COLO 205 colon)	growth (DU-145 prostate)	growth (MDA-MB-231 breast)	growth (RXF 393 renal)	growth (SF-268 CNS)	growth (SF-295 CNS)	growth (SF-539 CNS)	growth (UACC-257 melanoma)	growth (M14 melanoma)	growth (K-562 leukemia)	growth (MALME-3M melanoma) [%]
COc1ccc2c(c1)CC=C1[C@@H]2CC[C@]2(C)C(=O)/C(=N/O)C[C@@H]12	102%	87.6%	88.5%	101%	96.5%	102%	99.4%	90.3%	103%	96.6%	86.9%	64%	76.4%	74.9%	98.7%	118%	94.3%		
Nc1c(Br)cc(Br)c2c1[nH]c(=O)c1ccccc12	67%	19.5%	22.4%	29.1%	82.8%	87.4%	58.7%	74.3%	86.5%		54.8%	26.2%	76.9%	73.1%	83.7%	87.9%		78.4%	47.8
Cc1ccc(C)c(COc2cc(NC(=O)c3ccc4c(c3)OCO4)ccc2N(C)S(C)(=O)=O)c1	9.96% (active)	37%	16.1%	-9.36% (active)	23.1%	-15.9% (active)	21.9%	6.5% (active)	-68.3% (active)	-40.5% (active)	-10.8% (active)	-1.01% (active)	20.8%	-4.18% (active)	-7.46% (active)	66.6%	-34.2% (active)	13.3%	
C=CCNCCN1C(=O)c2ccc3c4c(ccc(c24)C1=O)C(=O)N(CCNCC=C)C3=O	-36.4% (active)	-51.6% (active)	-28.7% (active)	-39.3% (active)	-34.5% (active)	-79.7% (active)	-71.4% (active)	-2.95% (active)	-90.5% (active)	-87.7% (active)	5.12% (active)	-74.3% (active)	-17.5% (active)	-73.1% (active)	-90.6% (active)	-90.3% (active)	-84.3% (active)	1.43% (active)	
COc1cc2c(cc1OC)C(C(CCCCCC(CCC(C)C)C1NCCc3cc(OC)c(OC)cc31)CCC(C)C)NCC2 (stereo not given)	-87.4% (active)	-75.6% (active)	-96.7% (active)	-80.3% (active)	-90.4% (active)	-95.4% (active)	-92.9% (active)	-97.8% (active)	-94.5% (active)	-100% (active)	-81.9% (active)		-95.7% (active)	-77.5% (active)	-97.4% (active)	-92.5% (active)	-93.6% (active)	13.6%	
OC(CCN1CCCC1)(c1ccccc1)C1CCCCC1 (stereo not given)	103%	94.3%	120%	110%	115%	102%	104%	100%	117%	108%	104%	103%	95.9%	100%		109%	99.6%	117%	
CC1OC2CC(=O)OC2C2=C1C(=O)c1c(O)c3c(c(O)c1C2=O)C1CC(O)C3(O)C(C)O1 (stereo not given)	-34.2% (active)	-69% (active)	-49.5% (active)	2.35% (active)	-13% (active)	-66.4% (active)	2.66% (active)	-12.3% (active)	-73.5% (active)	-94.9% (active)	-16.3% (active)	-91.1% (active)	1.92% (active)	3.26% (active)	-84.2% (active)	-58.4% (active)	-76.7% (active)	6.27% (active)	
CC(C)(C)c1nn(-c2ccccc2)c2c1CC1(CN2Cc2ccc(Cl)cc2)C(=O)c2ccccc2C1=O	80.8%	81.9%	102%	90.7%	54.8%	80.3%	70.7%	86.7%	117%	95.8%	83.2%	95.3%	89%			76.1%	87.1%	81.3%	
COc1ccc(/C=c2\sc3n(c2=O)C(c2cc(OC)c(OC)c(OC)c2)C=C(c2ccc(OC)c(OC)c2)N=3)cc1OC (stereo not given)	103%	108%	103%	107%	63.3%	58.1%	100%	78.1%	97.3%	112%	85.5%	105%	91.1%	115%		88.9%	100%	89.9%	
